# In the supplement of paper PMC9023506:
# Where a name gives a salt, the structure may show the parent alone.
# System: Danio rerio larvae (5 dpf)
# Assay: activity during first hour (no stimuli), difference vs DMSO (percentage points (treated minus DMSO)); higher = more of the behaviour than the DMSO vehicle control
# Conditions: 10 µM; exposure time: 3 h pre-incubation + 3 h imaging
# Method: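 5-dpf wild-type zebrafish larvae were imaged in 96-well plates. They were treated with 190 Tocris FDA-approved drugs at 10 µM (1 µl/ml DMSO) for 3 h before and 3 h during imaging at 28.5 °C, 48 larvae per drug. Automated image analysis gave % time moving and optomotor responses. Values are drug group mean minus DMSO vehicle mean (n=844), in percentage points, for 10 behaviours.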
row,Compound,activity during first hour
1,CNC(=O)c1cc(Oc2ccc(NC(=O)Nc3ccc(Cl)c(C(F)(F)F)c3)cc2)ccn1 [Sorafenib],3.08
2,CN(C)CC/C=C1/c2ccccc2COc2ccc(CC(=O)O)cc21 [Olopatadine hydrochloride],-0.591
3,CN(C)CCc1c[nH]c2ccc(Cn3cncn3)cc12 [Rizatriptan benzoate],-2.37
4,O=C(O)CCCc1ccccc1 [Sodium 4-Phenylbutyrate],3.48
5,COc1ccc(-c2ccc3cc(C(=O)O)ccc3c2)cc1C12CC3CC(CC(C3)C1)C2 [Adapalene],-0.0907
6,CCCCC1=NC2(CCCC2)C(=O)N1Cc1ccc(-c2ccccc2-c2nnn[nH]2)cc1 [Irbesartan],3.29
7,C#CCN[C@@H]1CCc2ccccc21 [Rasagiline mesylate],4.92
8,Cc1ccc(N(CC2=NCCN2)c2cccc(O)c2)cc1 [Phentolamine Mesylate],9.58
9,O=C(O)c1cc(/N=N/c2ccc(S(=O)(=O)Nc3ccccn3)cc2)ccc1O [Sulfasalazine],13.5
10,CCc1c2c(nc3ccc(OC(=O)N4CCC(N5CCCCC5)CC4)cc13)-c1cc3c(c(=O)n1C2)COC(=O)[C@]3(O)CC,-4.43
11,CCCC1O[C@@H]2C[C@H]3[C@@H]4CCC5=CC(=O)C=C[C@]5(C)[C@H]4[C@@H](O)C[C@]3(C)[C@]2(C(=O)CO)O1 (stereo not given in full) [Budesonide],4.76
12,CC(=O)S[C@@H]1CC2=CC(=O)CC[C@]2(C)[C@H]2CC[C@@]3(C)[C@@H](CC[C@@]34CCC(=O)O4)[C@H]12 [Spironolactone],-0.165
13,O=C(Nc1c(Cl)cncc1Cl)c1ccc(OC(F)F)c(OCC2CC2)c1 [Roflumilast],-15.3
14,CCc1nc(N)nc(N)c1-c1ccc(Cl)cc1 [Pyrimethamine],-0.915
15,CNCc1ccc(-c2[nH]c3cc(F)cc4c3c2CCNC4=O)cc1 [Rucaparib camsylate],-13.6
16,CN(C)C(=N)NC(=N)N [Metformin hydrochloride],-6.37
17,CC(C)[C@H]1CC[C@H](C(=O)N[C@H](Cc2ccccc2)C(=O)O)CC1 [Nateglinide],4.52
18,N[C@@H]1[C@H]2CN(c3nc4c(cc3F)c(=O)c(C(=O)O)cn4-c3ccc(F)cc3F)C[C@@H]12 [Trovafloxacin mesylate],5.81
19,CN1CCN2c3ncccc3Cc3ccccc3C2C1 (stereo not given) [Mirtazapine],11.7
20,COc1cc(N)c(Cl)cc1C(=O)NC1CCN(CCCOc2ccc(F)cc2)CC1OC (stereo not given) [Cisapride],1.47

row,Compound,activity during first hour
1,O=C(c1ccc(OCCN2CCCCC2)cc1)c1c(-c2ccc(O)cc2)sc2cc(O)ccc12 [Raloxifene hydrochloride],-5.98
2,OC(CNCC(O)C1CCc2cc(F)ccc2O1)C1CCc2cc(F)ccc2O1 (stereo not given) [Nebivolol hydrochloride],4.97
3,COCCc1ccc(OCC(O)CNC(C)C)cc1 (stereo not given) [Metoprolol tartrate],5.56
4,CCN(Cc1ccncc1)C(=O)C(CO)c1ccccc1 (stereo not given) [Tropicamide],-5.17
5,C[C@]12CC[C@@H]3c4ccc(O)cc4C[C@@H](CCCCCCCCC[S+]([O-])CCCC(F)(F)C(F)(F)F)[C@H]3[C@@H]1CC[C@@H]2O (stereo not given in full),7.08
6,Cc1ccccc1C(=O)Nc1ccc(C(=O)N2CCCC(O)c3cc(Cl)ccc32)c(C)c1 (stereo not given) [Tolvaptan],1.26
7,N#Cc1ccc(C(c2ccc(C#N)cc2)n2cncn2)cc1 [Letrozole],-3.63
8,Clc1ccc(COC(Cn2ccnc2)c2ccc(Cl)cc2Cl)c(Cl)c1 (stereo not given) [Miconazole nitrate],-18.4
9,CCCN(CCC)S(=O)(=O)c1ccc(C(=O)O)cc1 [Probenecid],-2.71
10,COc1cc(Nc2c(C#N)cnc3cc(OCCCN4CCN(C)CC4)c(OC)cc23)c(Cl)cc1Cl [Bosutinib],-16.6
11,CC(C)c1nc(CN(C)C(=O)N[C@H](C(=O)N[C@@H](Cc2ccccc2)C[C@H](O)[C@H](Cc2ccccc2)NC(=O)OCc2cncs2)C(C)C)cs1 [Ritonavir],-0.488
12,CN1CC(=O)N2[C@H](c3ccc4c(c3)OCO4)c3[nH]c4ccccc4c3C[C@@H]2C1=O [Tadalafil],11
13,NS(=O)(=O)c1cc(C(=O)O)c(NCc2ccco2)cc1Cl [Furosemide],5.98
14,Nc1nc2[nH]cc(CCc3ccc(C(=O)N[C@@H](CCC(=O)O)C(=O)O)cc3)c2c(=O)[nH]1 [Pemetrexed],1.38
15,O=c1[nH]c(=O)n([C@H]2C[C@H](O)[C@@H](CO)O2)cc1C(F)(F)F [Trifluorothymidine],1.96
16,NC(=O)c1ncn([C@@H]2O[C@H](CO)[C@@H](O)[C@H]2O)n1 [Ribavirin],1.58
17,OCCN1C[C@H](O)[C@@H](O)[C@H](O)[C@H]1CO [Miglitol],-1.33
18,C[C@@H](O[C@H]1OCCN(Cc2n[nH]c(=O)[nH]2)[C@H]1c1ccc(F)cc1)c1cc(C(F)(F)F)cc(C(F)(F)F)c1 [Aprepitant],-7.38
19,C[C@@H]1C[C@H]2[C@@H]3CCC4=CC(=O)C=C[C@]4(C)[C@@]3(F)[C@@H](O)C[C@]2(C)[C@@]1(O)C(=O)CO [Dexamethasone],15
20,C[C@H](Cc1cc2c(c(C(N)=O)c1)N(CCCO)CC2)NCCOc1ccccc1OCC(F)(F)F [Silodosin],-1.39
